Inhibition data for 1 compound are collected here from PubChem BioAssay AID540325 (National Center for Advancing Translational Sciences (NCATS), 2011).

The list shows a part of the results. The source made the active and inactive calls.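 How the source made its calls: active means inhibition at 10 µM of 30% or more; inconclusive means no clear call, values can overlap the other calls; inactive means inhibition at 10 µM under 30%.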

This experiment concerns the target DNA polymerase beta (Homo sapiens) (UniProt P06746). The experiment in a line: Inhibitors of DNA Polymerase Beta: Hit Validation in Radiolabeled Extension Assay. The conditions noted are these: radiolabeled primer extension gel assay, phosphorimager; at 10 µM; active compounds read high. An excerpt: The base excision repair system in human cells is a target for therapeutic modulation of the response to irradiation treatment and DNA-damaging drugs. A key enzyme in this system is the bi-functional DNA polymerase known as DNA polymerase Beta (Pol Beta). […] Using an integrated approach involving discovery of small molecule probes for Pol Beta via HTS and medchem optimization in collaboration with the NIH Chemical Genomics Center, validation by crystallography and kinetics along with cell-based validation experiments, we will test the hypothesis that base excision repair can be strategically modulated in human cells by targeting Pol Beta. Thus, we anticipate the Pol Beta-specific probes emerging from this research will serve as starting points in the development of clinical agents for use in downregulation of DNA base excision repair during therapeutic interventions against cancer. This assay is an orthogonal follow-up assay that looks at radiolabeled primer extension and was carried out by the assay provider. NIH Chemical Genomics Center [NCGC] NIH Molecular Libraries Probe Centers Network [MLPCN] […]
A primer oligonucleotide is 5'-32P end-labeled using T4 polynucleotide kinase and 32P-[ATP]. […] Percent extension of substrate to product is measured using standard, quantitative phosphoimager analysis.
For the compound `O=C(Nc1ccc(S(=O)(=O)Nc2nccs2)cc1)c1cc(-c2ccncc2)nc2ccccc12`, the inhibition (usually the percentage by which the read-out fell short of the control) was 96.4% (active).
